The subject of assay [1] is CRL-7250. Kind of assay: Cytotoxic Profiling of Annotated Libraries Using Quantitative High-Throughput Screening (AID 1296008). For max response: % is set by controls: 0 for no effect and ±100 for the full control effect. Note: nearly all actives have a fitted effect of over 60% in size. Note: potency is the fitted concentration of half-maximal effect. The following applies: Five cell lines viability, CellTiter-Glo ATP luminescence, 48-72 h; max response: stronger effect = lower value. The essentials:
(§1)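 Cells exposed to compounds for 48 or 72 hr at 37 degrees Celsius. Viability read as ATP-coupled luminescence with CellTiter-Glo after 10 min at room temperature.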

The subject of the next assay is HEK293. Described as above. The following applies: Five cell lines viability, CellTiter-Glo ATP luminescence, 48-72 h; max response: stronger effect = lower value. The essentials:
as §1

The subject of assay [2] is HaCat. The assay is described as above. Particulars: Five cell lines viability, CellTiter-Glo ATP luminescence, 48-72 h; max response: stronger effect = lower value. Summed up:
as §1

The test system of the next assay is KB-3-1. The assay is described as above. The following applies: Five cell lines viability, CellTiter-Glo ATP luminescence, 48-72 h; max response: stronger effect = lower value. Summed up: as §1
The test system of assay [3] is NIH3T3. Described as above. Particulars: Five cell lines viability, CellTiter-Glo ATP luminescence, 48-72 h; max response: stronger effect = lower value. The essentials: as §1
Assay [4] deals with CRL-7250. Kind of assay: qHTS assay to identify novel small-molecules to repurpose for Merkel cell carcinoma treatment (AID 1296009). Note: nearly all actives have a fitted effect of over 60% in size. Note: potency is the fitted concentration of half-maximal effect. The following applies: MCC and control cell lines, CellTiter-Glo viability, 72 h; series mostly up to 44.8 µM. The essentials: (§2)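 Cells were treated for 72 hr at 37 degree celsius with compounds in 8- or 11-point dose response. Viability was read by CellTiter-Glo luminescence, normalized to no-cell (cytotoxicity) and DMSO controls.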

Assay [5] deals with HACAT. The assay is described as above. The following applies: MCC and control cell lines, CellTiter-Glo viability, 72 h; at 44.8 µM (top of the series) unless noted. Summed up:
as §2

A further assay relates to HEK293T. The assay is described as above. The following applies: MCC and control cell lines, CellTiter-Glo viability, 72 h; at 44.8 µM (top of the series). The essentials:
as §2

A further assay has as its system MCC-13. Described as above. The following applies: MCC and control cell lines, CellTiter-Glo viability, 72 h; series mostly up to 46 µM. The essentials: as §2
The next assay deals with MCC-26. Described as above. Particulars: MCC and control cell lines, CellTiter-Glo viability, 72 h; series mostly up to 46 µM. Summed up:
as §2

The test system of another assay is MKL-1. The assay is described as above. The following applies: MCC and control cell lines, CellTiter-Glo viability, 72 h; series mostly up to 46 µM. The essentials: as §2
Another assay has as its system MKL-2. The assay is described as above. The following applies: MCC and control cell lines, CellTiter-Glo viability, 72 h; series mostly up to 46 µM. The essentials: as §2
For the next assay, the system named is UISO. Described as above. Particulars: MCC and control cell lines, CellTiter-Glo viability, 72 h; series mostly up to 46 µM. Summed up:
as §2

The subject of another assay is WaGa. The description is as above. The following applies: MCC and control cell lines, CellTiter-Glo viability, 72 h; series mostly up to 46 µM. The essentials: as §2
For a further assay, the system named is C33A. Kind of assay: Primary qHTS to identify gynecologic anti-cancer compounds using libraries of approved drugs and bioactive compounds (AID 1345084). Note: % is set by controls: 0 for no effect and ±100 for the full control effect; nearly all actives have a fitted effect of over 55% in size. The following applies: Gynecologic cancer cell panel viability, ATPlite luminescence, 48 h; series mostly up to 57.5 µM. Summed up:
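Luminescence from the ATPlite ATP-monitoring reagent indicates viable cell number; lower signal means cytotoxicity. Cells received compound 16 h after seeding and were exposed for 48 h across five concentrations.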

For another assay, the system named is TAB109. Kind of assay: qHTS profiling for inhibitors of Plasmodium falciparum proliferation (AID 504749). Note: nearly all actives have a fitted effect of over 60% in size. Note: potency is the fitted concentration of half-maximal effect. Particulars: P. falciparum in erythrocytes, SYBR Green DNA, 72 h; series mostly up to 28.7 µM. Summed up: (§3)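 P. falciparum-infected erythrocytes (0.3% parasitemia, 2.5% hematocrit) incubated with compound 72 h at 37 C, 5% CO2. Parasite DNA detected by SYBR Green after lysis, overnight at room temperature; normalised to 0.29 uM artemisinin and DMSO.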

In the next assay the test system is TAB113. Described as above. Particulars: P. falciparum in erythrocytes, SYBR Green DNA, 72 h; series mostly up to 28.7 µM. The essentials: as §3
The next assay deals with TAB165. Described as above. The following applies: P. falciparum in erythrocytes, SYBR Green DNA, 72 h; series mostly up to 28.7 µM. The essentials: as §3
Another assay concerns W2. The description is as above. The following applies: P. falciparum in erythrocytes, SYBR Green DNA, 72 h; series mostly up to 28.7 µM. The essentials: as §3
The test system of assay [6] is NIH3T3. Kind of assay: qHTS assay to identify novel small-molecules to repurpose for Merkel cell carcinoma treatment (AID 1296009). Note: nearly all actives have a fitted effect of over 60% in size. Note: potency is the fitted concentration of half-maximal effect. The following applies: MCC and control cell lines, CellTiter-Glo viability, 72 h; at 44.8 µM (top of the series) unless noted. Summed up:
as §2

We go through six compounds from PubChem BioAssay (NCATS).

Values joined by “and” are separate entries in the source; they are usually repeats but may differ in a detail not shown here. Equal values may be shown once. Records with an inconclusive call do not appear. Some compounds were tested as several samples or in several runs, with calls that do not always agree. Unmarked numbers belong to inactive results. Active and inactive are the calls of the source. Calls come from the whole dose curve; as a rule, active = well fitted curve in the direction sought with a large enough effect; inconclusive = small, poorly fitted or top-dose-only effect, or another doubt; inactive = no such curve, though single readings can be large; an effect the other way counts as inactive or inconclusive.

On to `O=C(O)C(=O)c1cn(Cc2ccccc2)c2ccc(-c3ccc(OC(F)(F)F)cc3)cc12`, for which the max response is -5.5% in the assay with CRL-7250 [1]; 3.18% with HEK293; -0.483% with HaCat [2]; -16.9% and 4.93% with NIH3T3 [3]. Moreover, the compound was classed as inactive with CRL-7250 [1], in the assay on HEK293, in the assay on HaCat [2], in the assay on KB-3-1, in the assay with CRL-7250 [4] and in the assay on HACAT [5]. Also, the outcome in the assay on HEK293T was inactive. Further, the Potency entry in the assay with MCC-13, in the assay with MCC-26, in the assay with MKL-1, in the assay on MKL-2, in the assay with UISO and in the assay on WaGa was “inactive” each time. For the same compound, in the assay with C33A, the Potency result was “inactive”.

With `COc1ccc(Cc2nccc3cc(OC)c(OC)cc23)cc1OC`, the Potency in the assay on CRL-7250 [1] was 5.31 µM (active); with HEK293 it was 8.41 µM (active). In addition, the max response with CRL-7250 [1] was 2.23%; in the assay with HaCat [2], -4.38% and -16.7%; in the assay on KB-3-1 it was -20.5% and -0.283%; with NIH3T3 [3] it was -6.53%. Moreover, the Potency entry with MCC-13, in the assay on MCC-26, in the assay with MKL-1, with MKL-2, in the assay on UISO and in the assay on WaGa was “inactive” each time.

Take `CN(C)[C@@H]1C(=O)C(C(N)=O)=C(O)[C@@]2(O)C(=O)C3=C(O)c4c(O)cccc4[C@@](C)(O)[C@H]3C[C@@H]12`: the max response with CRL-7250 [1] was -3.81%; with HEK293, -12.7%; with HaCat [2], -13.2% and 4.81%; with KB-3-1, -1.95% and 4.68%; in the assay on NIH3T3 [3], -3.21% and -4.63%. For the same compound, the result with CRL-7250 [1] and with CRL-7250 [4] was inactive. Further, the Potency result with MCC-13, in the assay on MCC-26, in the assay with MKL-1, with MKL-2, in the assay on UISO and in the assay with WaGa was “inactive” in each case. In addition, the Potency result with C33A is “inactive”.

As to `O=P1(NCCCl)OCCCN1CCCl` (stereo not drawn), the Potency entry with TAB109, in the assay on TAB113, in the assay with TAB165, in the assay with MCC-13, with MKL-1 and in the assay on MKL-2 was “inactive” each time. Besides, the Potency result with UISO, with WaGa and with C33A was “inactive” in each case. In addition, the max response in the assay with CRL-7250 [1] is -12.2%; in the assay on HEK293, 3.55%; in the assay on KB-3-1, 0.482% and 4.18%; in the assay on NIH3T3 [3], -11.2% and -20.7%. Further, the call in the assay with HaCat [2] and in the assay on HACAT [5] was inactive.

For the compound `Clc1cccc(N2CCNCC2)c1`, the Potency entry with TAB113, in the assay with TAB165, with MCC-13, in the assay on MCC-26, in the assay on MKL-1 and with MKL-2 was “inactive” in each case. For the same compound, the Potency entry in the assay on UISO, in the assay on WaGa and in the assay with C33A was “inactive” in each case. The Potency in the assay on W2 was 7.57 µM (active). For the same compound, the max response in the assay on CRL-7250 [1] was 1.11%; in the assay with HEK293, 1.3%; in the assay with KB-3-1, 5.71%. Further, the compound was classed as inactive in the assay on HaCat [2], in the assay with NIH3T3 [3], with HACAT [5] and in the assay with NIH3T3 [6].

Consider `N#CC(C#N)=Cc1ccc(O)c(O)c1`, for which the Potency entry in the assay on TAB165, in the assay on MCC-13, with MCC-26 and in the assay with C33A was “inactive” throughout. In addition, the max response was -16.4% with CRL-7250 [1], -18.8% in the assay on HEK293, 1.48% in the assay on KB-3-1 and -19.5% with NIH3T3 [3]. Further, the result in the assay on HaCat [2] and in the assay on HACAT [5] was inactive. For the same compound, the Potency is 7.5 µM (active) with MKL-1 and 13.3 µM (active) in the assay on WaGa.
